Among the data in PubChem BioAssay (NCI) are growth inhibition values, retold here.

The structures appear in SMILES notation. Compounds without any hit were thinned out: in the full panel of roughly 79,000, 15% have a hit. Unmarked numbers belong to inactive results. The source made the active and inactive calls. Cut-off read from the data, not from the text of the source: active = growth inhibition above about 70%; inactive = the rest.

The nature of test [1]: NCI Yeast Anticancer Drug Screen. Data for the rad50 strain (AID 155).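 Note: 0% = growth of vehicle-only cultures of the same strain.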 The following applies: S. cerevisiae rad50 strain growth inhibition, stronger effect = higher value. An outline of the steps:
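Inhibition values express reduced yeast growth in compound-treated cultures relative to vehicle-treated controls.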

Test [2] in a line: NCI Yeast Anticancer Drug Screen. Data for the mec2-1 strain (AID 157). To be noted: S. cerevisiae mec2-1 strain, stronger effect = higher value. The method, boiled down:
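Compounds were applied to mec2-1 yeast cells. Their growth was then compared with that of vehicle-treated cultures to give growth inhibition.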

A short description of test [3]: NCI Yeast Anticancer Drug Screen. Data for the sgs1 mgt1 strain (AID 161).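 Note: 0% = growth of cultures given vehicle only.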 To be noted: S. cerevisiae sgs1 mgt1 strain, stronger effect = higher value. The method, boiled down: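 Yeast cells carrying a defined DNA-repair defect were exposed to test compounds. Growth inhibition was measured relative to vehicle-treated controls.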
The nature of test [4]: NCI Yeast Anticancer Drug Screen. Data for the cln2 rad14 strain (AID 165).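 Note: 0% = growth equal to vehicle treated cultures.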 To be noted: S. cerevisiae cln2 rad14 strain, stronger effect = higher value. The method, boiled down:
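Strain: cln2 rad14 yeast, altered in cell cycle control and DNA damage repair. Read-out: growth inhibition vs vehicle.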

Test [5] in a line: NCI Yeast Anticancer Drug Screen. Data for the bub3 strain (AID 167). The following applies: S. cerevisiae bub3 mutant strain, stronger effect = higher value. An outline of the steps: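 Steps: expose the mutant yeast strain to compound; grow alongside vehicle-treated cultures; measure growth; express inhibition against the vehicle cultures.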
Test [6] in a line: NCI Yeast Anticancer Drug Screen. Data for the mlh1 rad18 strain (AID 175). The following applies: S. cerevisiae mlh1 rad18 strain growth inhibition, stronger effect = higher value. An outline of the steps:
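A repair-deficient yeast strain is exposed to test compound, and growth is scored relative to vehicle-treated controls.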

The mark [7] stands for this setting: at 5.0 µM (retest, dose inferred, filed as 0.5).
Setting [8] is: at 50.0 µM (retest, dose inferred, filed as 5.0).

Regarding `COC1C=COC2(C)Oc3c(C)c(O)c4c(O)c(c(C5SCCS5)c(O)c4c3C2=O)NC(=O)/C(C)=C\C=CC(C)C(O)C(C)C(O)C(C)C(OC(C)=O)C1C` (stereo not given), the growth inhibition is -3% in test [1] (setting [7]); 96% (active) in test [1] (setting [8]); 94.7% (active) in test [1] (at 50.0 µM); 1% in test [2] (setting [7]); 97% (active) in test [2] (setting [8]); 96.9% (active) in test [2] (at 50.0 µM). In addition, the growth inhibition is -5% in test [3] (setting [7]); 34% in test [3] (setting [8]); 41.5% in test [3] (at 50.0 µM); 14% in test [4] (setting [7]); 97% (active) in test [4] (setting [8]); 95% (active) in test [4] (at 50.0 µM). Also, the growth inhibition in test [5] (setting [7]) was 2%; in test [5] (setting [8]), 99% (active); in test [5] (at 50.0 µM), 95.8% (active); in test [6] (setting [7]) it was 4%; in test [6] (setting [8]), 97% (active); in test [6] (at 50.0 µM), 95.4% (active).

Take `O=C1/C(=C/O)CCc2c1ccc1ccccc21`: the growth inhibition in test [1] (setting [7]) was 15%; in test [1] (setting [8]) it was 98% (active); in test [1] (at 50.0 µM) it was 98.4% (active); in test [2] (setting [7]), 9%; in test [2] (setting [8]), 99% (active); in test [2] (at 50.0 µM), 99% (active). Moreover, the growth inhibition in test [3] (setting [7]) was -9%; in test [3] (setting [8]) it was 98% (active); in test [3] (at 50.0 µM), 99.1% (active); in test [4] (setting [7]), 6%; in test [4] (setting [8]), 99% (active); in test [4] (at 50.0 µM), 97.7% (active). For the same molecule, the growth inhibition in test [5] (setting [7]) is 10%; in test [5] (setting [8]) it was 98% (active); in test [5] (at 50.0 µM), 98.9% (active); in test [6] (setting [7]), 17%; in test [6] (setting [8]), 98% (active); in test [6] (at 50.0 µM), 96.2% (active).

Take `N#CSCCSC#N`: the growth inhibition is 5% in test [1] (setting [7]); 95% (active) in test [1] (setting [8]); 76% (active) in test [1] (at 50.0 µM); -1% in test [2] (setting [7]); 93% (active) in test [2] (setting [8]); 82.5% (active) in test [2] (at 50.0 µM). The growth inhibition in test [3] (setting [7]) is 4%; in test [3] (setting [8]), 91% (active); in test [3] (at 50.0 µM), 87.2% (active); in test [4] (setting [7]) it was 6%; in test [4] (setting [8]), 86% (active); in test [4] (at 50.0 µM), 40.3%. Further, the growth inhibition in test [5] (setting [7]) is 9%; in test [5] (setting [8]), 96% (active); in test [5] (at 50.0 µM), 81.8% (active); in test [6] (setting [7]), 3%; in test [6] (setting [8]) it was 95% (active); in test [6] (at 50.0 µM), 83.7% (active).

Consider `C[C@]12CCC(=O)C=C1CC[C@@H]1[C@@H]2[C@@H](O)C[C@@]2(C)[C@H]1CC[C@]2(O)C(=O)COC(=O)C1CCCC1`, for which the growth inhibition in test [1] (setting [7]) was -7%; in test [1] (setting [8]), -10%; in test [1] (at 50.0 µM), 76.8% (active); in test [2] (setting [7]) it was 1%; in test [2] (setting [8]), -1%; in test [2] (at 50.0 µM) it was 19.8%. The growth inhibition is -2% in test [3] (setting [7]); -9% in test [3] (setting [8]); 87.7% (active) in test [3] (at 50.0 µM); -18% in test [4] (setting [7]); -93% in test [4] (setting [8]); 35.9% in test [4] (at 50.0 µM). Further, the growth inhibition is 8% in test [5] (setting [7]); 11% in test [5] (setting [8]); 82.8% (active) in test [5] (at 50.0 µM); -7% in test [6] (setting [7]); -16% in test [6] (setting [8]); 72.2% (active) in test [6] (at 50.0 µM).

With `O=C(c1ccccc1)c1ccccc1S(=O)(=O)Nc1ccccc1`, the growth inhibition in test [1] (setting [7]) is -5%; in test [1] (setting [8]), 79% (active); in test [1] (at 50.0 µM) it was 62.9%; in test [2] (setting [7]), -2%; in test [2] (setting [8]), 69%; in test [2] (at 50.0 µM), 27.8%. The growth inhibition in test [3] (setting [7]) is -3%; in test [3] (setting [8]) it was 77% (active); in test [3] (at 50.0 µM), 30.2%; in test [4] (setting [7]), -8%; in test [4] (setting [8]), 86% (active); in test [4] (at 50.0 µM), 62.1%. The growth inhibition is 4% in test [5] (setting [7]); 91% (active) in test [5] (setting [8]); 64.2% in test [5] (at 50.0 µM); -2% in test [6] (setting [7]); 87% (active) in test [6] (setting [8]); 72.8% (active) in test [6] (at 50.0 µM).

Consider `COc1cccc(C2c3cc4c(cc3OC(NNS(=O)(=O)c3ccc(C)cc3)C2C)OCO4)c1O` (stereo not given), for which the growth inhibition was -7% in test [1] (setting [7]); 94% (active) in test [1] (setting [8]); 75.4% (active) in test [1] (at 50.0 µM); -10% in test [2] (setting [7]); 81% (active) in test [2] (setting [8]); 85.6% (active) in test [2] (at 50.0 µM). The growth inhibition in test [3] (setting [7]) was -4%; in test [3] (setting [8]), 95% (active); in test [3] (at 50.0 µM), 92.2% (active); in test [4] (setting [7]) it was 9%; in test [4] (setting [8]) it was 88% (active); in test [4] (at 50.0 µM), 87.2% (active). The growth inhibition in test [5] (setting [7]) is -20%; in test [5] (setting [8]), 92% (active); in test [5] (at 50.0 µM), 54%; in test [6] (setting [7]), 6%; in test [6] (setting [8]), 94% (active); in test [6] (at 50.0 µM), 85.5% (active).

For the molecule `CC(=O)N(c1ccccc1)c1nc2ccccc2s1`, the growth inhibition in test [1] (setting [7]) is -8%; in test [1] (setting [8]), 1%; in test [1] (at 50.0 µM) it was -41.2%; in test [2] (setting [7]), -4%; in test [2] (setting [8]), -4%; in test [2] (at 50.0 µM), -22.9%. The growth inhibition in test [3] (setting [7]) was -6%; in test [3] (setting [8]), -4%; in test [3] (at 50.0 µM) it was -22.6%; in test [4] (setting [7]) it was -2%; in test [4] (setting [8]), -6%; in test [4] (at 50.0 µM), -42.6%. The growth inhibition in test [5] (setting [7]) was 30%; in test [5] (setting [8]) it was 59%; in test [5] (at 50.0 µM), 75.7% (active); in test [6] (setting [7]), -25%; in test [6] (setting [8]), -51%; in test [6] (at 50.0 µM), -30.3%.

Take `O=C(Nc1c(Cl)cccc1Cl)OCCOc1ccc(Cl)cc1Cl`: the growth inhibition is 44% in test [1] (setting [7]); 73% (active) in test [1] (setting [8]); 88.5% (active) in test [1] (at 50.0 µM); 36% in test [2] (setting [7]); 57% in test [2] (setting [8]); 90.8% (active) in test [2] (at 50.0 µM). In addition, the growth inhibition in test [3] (setting [7]) was 47%; in test [3] (setting [8]) it was 58%; in test [3] (at 50.0 µM), 91.2% (active); in test [4] (setting [7]) it was 34%; in test [4] (setting [8]) it was 61%; in test [4] (at 50.0 µM), 88.2% (active). The growth inhibition in test [5] (setting [7]) was 38%; in test [5] (setting [8]), 71% (active); in test [5] (at 50.0 µM) it was 90.7% (active); in test [6] (setting [7]), 55%; in test [6] (setting [8]) it was 80% (active); in test [6] (at 50.0 µM), 90% (active).

As for `ClCc1nnc2n1-c1ccc(Cl)cc1SC2`, the growth inhibition in test [1] (setting [7]) was 3%; in test [1] (setting [8]), 68%; in test [1] (at 50.0 µM), 12.4%; in test [2] (setting [7]), 0%; in test [2] (setting [8]), 64%; in test [2] (at 50.0 µM), 25.9%. Besides, the growth inhibition in test [3] (setting [7]) is -21%; in test [3] (setting [8]) it was 66%; in test [3] (at 50.0 µM) it was 35.3%; in test [4] (setting [7]) it was 13%; in test [4] (setting [8]), 88% (active); in test [4] (at 50.0 µM), 6.15%. The growth inhibition is 3% in test [5] (setting [7]); 92% (active) in test [5] (setting [8]); 20.9% in test [5] (at 50.0 µM); -20% in test [6] (setting [7]); 87% (active) in test [6] (setting [8]); 24.1% in test [6] (at 50.0 µM).

For the molecule `CCOCCC(=O)NNc1ccccc1`, the growth inhibition in test [1] (setting [7]) was 7%; in test [1] (setting [8]) it was 43%; in test [1] (at 50.0 µM), 26.2%; in test [2] (setting [7]), 0%; in test [2] (setting [8]), 36%; in test [2] (at 50.0 µM) it was 6%. Besides, the growth inhibition in test [3] (setting [7]) is 6%; in test [3] (setting [8]) it was 41%; in test [3] (at 50.0 µM), 42.2%; in test [4] (setting [7]) it was 5%; in test [4] (setting [8]), 56%; in test [4] (at 50.0 µM) it was 56.8%. For the same molecule, the growth inhibition in test [5] (setting [7]) was 8%; in test [5] (setting [8]) it was 83% (active); in test [5] (at 50.0 µM), 42.9%; in test [6] (setting [7]) it was 19%; in test [6] (setting [8]), 80% (active); in test [6] (at 50.0 µM), 58%.
